# Values without a mark were called inactive. Results filed as inconclusive are left out. Calls of active or inactive are those of the source. Unless noted, calls follow the shape of the dose curve; as a rule, active = well fitted curve in the direction sought with a large enough effect in the repeat runs; inconclusive = weak or mixed curves; inactive = no such curve, though single readings can be large; an effect the other way counts as inactive or inconclusive.
# Experiment: qHTS assay to identify small molecule agonists of the estrogen related receptor (ERR) signaling pathway from Tox21 library (AID 1224849; calls by dose curve; also: nearly all actives have a fitted effect of over 15% in size)
# Conditions: ERR reporter cell line, ONE-Glo luciferase, 18 h; at 92.4 µM (top of the series) unless noted
# Method in brief: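 ERR reporter cell line (NTP) seeded, rested 6 h at 37 C/5% CO2, then pinned with Tox21 compounds in DMSO. After 18 h at 37 C, ONE-Glo luciferase luminescence was read following 30 min at room temperature.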
# % is scaled to controls: 0 for no effect and ±100 for the full control effect.
row,Compound,"activity change, positive = activation"
1,CCC#N,0.336%
2,CCOC(=O)C1(c2ccccc2)CCN(CCc2ccc(N)cc2)CC1,-11.7% [at 42.5 µM]
3,CSc1ccc(C(=O)C(C)(C)N2CCOCC2)cc1,-13.8%
4,N#CCNCC#N,2.04%
5,CC(=O)CCc1ccc2c(c1)OCO2,-0.0233%

# Experiment: qHTS RealTime-Glo MT Cell Viability Assay in HepG2 cells - 24 hour (AID 1224867); also: nearly all actives have a fitted effect of over 50% in size
# Conditions: RealTime-Glo luminescence; series mostly up to 76.8 µM; activity change, negative = cytotoxicity: at the top concentration
# Method in brief: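 Cells + NanoLuc/prosubstrate dispensed (600 cells/well) → 5 h at 37 C/5% CO2 → compounds in DMSO transferred → 40 h incubation at 37 C, luminescence read at 0, 8, 16, 24, 32, 40 h.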
row,Compound,"activity change, negative = cytotoxicity"
1,COCC(=O)N(c1c(C)cccc1C)N1CCOC1=O,2.1%
2,CC(=O)Nc1cc([As](=O)(O)O)ccc1O,-8.07% [at 35.3 µM]
3,CNNC,1.38%
4,CCC(Cl)[N+](=O)[O-] (stereo not given),1.07%
5,CCCSC(=O)Cl,0%
6,CC(Cl)(Cl)[N+](=O)[O-],0.934%
7,Cc1ncc2n1-c1ccc(Cl)cc1C(c1ccccc1F)=NC2,-5.35% [at 35.3 µM]
8,CC1=C(C(=O)O)N2C(=O)[C@@H](N)[C@H]2SC1,0.806% [at 15.8 µM]
9,CC1CCCCC1NC(=O)Nc1ccccc1 (stereo not given),-0.269%
10,CCCSP(=S)(OCC)Oc1ccc(Cl)cc1Cl (stereo not given),-13.6%
11,COC(=O)c1ccccc1S(=O)(=O)NC(=O)N(C)c1nc(C)nc(OC)n1,1.84%
12,CNC(=O)N(C)c1nc2ccccc2s1,0.451%
13,CNC(=O)Oc1ccccc1C1OCCO1,-0.228%
14,CC(=O)[C@H]1CC[C@H]2[C@@H]3CC[C@H]4C[C@H](O)CC[C@]4(C)[C@H]3C(=O)C[C@]12C,0.0474% [at 35.3 µM]
15,Cc1cc(C)nc(Nc2ccccc2)n1,-1.11%
16,CCCCN(CCCCO)N=O,1.16%
17,COc1cccc2c1cc([N+](=O)[O-])c1c(C(=O)O)cc3c(c12)OCO3,-25.1%
18,C#CCN1C(=O)COc2cc(F)c(N3C(=O)C4=C(CCCC4)C3=O)cc21,0.958%
19,[As]#[In],0.697%
20,CCC(C)n1c(=O)[nH]c(C)c(Br)c1=O (stereo not given),0.967%
21,CCS(=O)(=O)CCSP(=O)(OC)OC,0.781%
22,C=C(C)CN(CC)c1c([N+](=O)[O-])cc(C(F)(F)F)cc1[N+](=O)[O-],-8.31%
23,Fc1cc(Br)ccc1CBr,0.454% [at 35.3 µM]
24,OCCSCSCCO,3.76%
25,CCCCOC(=O)[C@@H](C)Oc1ccc(Oc2ccc(C#N)cc2F)cc1,-15.7%
26,CCC#N,-0.15%
27,CCC(=O)c1ccccc1,0.593%
28,CCOC(=O)C1(c2ccccc2)CCN(CCc2ccc(N)cc2)CC1,-5.52% [at 35.3 µM]
29,N#CCNCC#N,-0.144%
30,CC(=O)CCc1ccc2c(c1)OCO2,1.94%

# Experiment: qHTS RealTime-Glo MT Cell Viability Assay in HEK293 cells - 32 hour (AID 1224868); also: nearly all actives have a fitted effect of over 50% in size; also: potency is read from the fitted curve at half-maximal effect; as to activity change, negative = cytotoxic: top concentration of the series differs between compounds
# Conditions: RealTime-Glo luminescence; series mostly up to 76.8 µM; activity change, negative = cytotoxic: at the top concentration
# Method in brief: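 Tox21 10K qHTS, HEK293, 600 cells/well, RealTime-Glo reagent co-dispensed with cells; 5 h preincubation, compound by pintool, 37 C, luminescence at 0–40 h.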
Compound,"activity change, negative = cytotoxic",Potency
COCC(=O)N(c1c(C)cccc1C)N1CCOC1=O,4.7%,–
CC(=O)Nc1cc([As](=O)(O)O)ccc1O,-9.1% [at 35.3 µM],–
CNNC,-5.8%,–
CCC(Cl)[N+](=O)[O-] (stereo not given),5.99%,–
CCCSC(=O)Cl,11%,–
CC(Cl)(Cl)[N+](=O)[O-],9.2%,–
CC1=C(C(=O)O)N2C(=O)[C@@H](N)[C@H]2SC1,1.51% [at 15.8 µM],–
Cc1nnc2n1-c1sc(CCC(=O)N3CCOCC3)cc1C(c1ccccc1Cl)=NC2,-14.9% [at 35.3 µM],–
CCCSP(=S)(OCC)Oc1ccc(Cl)cc1Cl (stereo not given),-0.0838%,–
COC(=O)c1ccccc1S(=O)(=O)NC(=O)N(C)c1nc(C)nc(OC)n1,8.56%,–
CNC(=O)N(C)c1nc2ccccc2s1,-17.1%,–
CNC(=O)Oc1ccccc1C1OCCO1,3.92%,–
CCOc1nc(C(Cl)(Cl)Cl)ns1,0.234%,–
O=CNC(N1CCN(C(NC=O)C(Cl)(Cl)Cl)CC1)C(Cl)(Cl)Cl (stereo not given),1.72%,–
Cc1cc(C)nc(Nc2ccccc2)n1,-5.04%,–
CCCCC(=O)Cl,3.93%,–
CCCCN(CCCCO)N=O,6.05%,–

Compound,"activity change, negative = cytotoxic",Potency
COc1cccc2c1cc([N+](=O)[O-])c1c(C(=O)O)cc3c(c12)OCO3,–,2.45 µM (active)
C[C@]12CC[C@H]3[C@@H](CCC4=CC(=O)CC[C@@]43C)[C@@H]1CC[C@@H]2C(=O)O,2.65% [at 35.3 µM],–
C#CCN1C(=O)COc2cc(F)c(N3C(=O)C4=C(CCCC4)C3=O)cc21,1.54%,–
N#CCBr,8.38%,–
CCC(C)n1c(=O)[nH]c(C)c(Br)c1=O (stereo not given),0.0476%,–
CCS(=O)(=O)CCSP(=O)(OC)OC,12.2%,–
C=C(C)CN(CC)c1c([N+](=O)[O-])cc(C(F)(F)F)cc1[N+](=O)[O-],2.71%,–
Fc1cc(Br)ccc1CBr,5.06% [at 35.3 µM],–
OCCSCSCCO,0.658%,–
CCCCOC(=O)[C@@H](C)Oc1ccc(Oc2ccc(C#N)cc2F)cc1,–,21.7 µM (active)
CCC#N,0.608%,–
CCC(=O)c1ccccc1,1.86%,–
CCOC(=O)C1(c2ccccc2)CCN(CCc2ccc(N)cc2)CC1,-19.1% [at 35.3 µM],–
CSc1ccc(C(=O)C(C)(C)N2CCOCC2)cc1,0.581%,–
N#CCNCC#N,2.69%,–
CC(=O)CCc1ccc2c(c1)OCO2,1.15%,–

# Experiment: A CellTox Green Cytotoxicity Assay to monitor cytotoxicity in HEK293 cells - 0 hour (AID 1224869); also: nearly all actives have a fitted effect of over 50% in size
# Conditions: CellTox Green fluorescence; series mostly up to 76.8 µM; cytotoxicity: at the top concentration
# Method in brief: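 HEK293 cells premixed with CellTox Green dye were seeded at 600 cells/well and left 5 h at 37 C/5% CO2 before pin transfer of 23 nL compound in DMSO. Fluorescence from dye bound to dead-cell DNA was read during 40 h treatment.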
row,Compound,cytotoxicity
1,COCC(=O)N(c1c(C)cccc1C)N1CCOC1=O,1.24%
2,CC(=O)Nc1cc([As](=O)(O)O)ccc1O,4.75% [at 35.3 µM]
3,CNNC,1.45%
4,CCC(Cl)[N+](=O)[O-] (stereo not given),0.583%
5,CCCSC(=O)Cl,0.75%
6,CC(Cl)(Cl)[N+](=O)[O-],1.09%
7,Cc1ncc2n1-c1ccc(Cl)cc1C(c1ccccc1F)=NC2,-0.0698% [at 35.3 µM]
8,CC1=C(C(=O)O)N2C(=O)[C@@H](N)[C@H]2SC1,-3.35% [at 15.8 µM]
9,Cc1nnc2n1-c1sc(CCC(=O)N3CCOCC3)cc1C(c1ccccc1Cl)=NC2,0.0942% [at 35.3 µM]
10,CC1CCCCC1NC(=O)Nc1ccccc1 (stereo not given),-7.18%
11,CCCSP(=S)(OCC)Oc1ccc(Cl)cc1Cl (stereo not given),-2.95%
12,COC(=O)c1ccccc1S(=O)(=O)NC(=O)N(C)c1nc(C)nc(OC)n1,0.93%
13,CNC(=O)N(C)c1nc2ccccc2s1,-6.49%
14,CNC(=O)Oc1ccccc1C1OCCO1,-1.21%
15,CCOc1nc(C(Cl)(Cl)Cl)ns1,-10.8%
16,CC(=O)[C@H]1CC[C@H]2[C@@H]3CC[C@H]4C[C@H](O)CC[C@]4(C)[C@H]3C(=O)C[C@]12C,-2.14% [at 35.3 µM]
17,O=CNC(N1CCN(C(NC=O)C(Cl)(Cl)Cl)CC1)C(Cl)(Cl)Cl (stereo not given),-3.17%
18,Cc1cc(C)nc(Nc2ccccc2)n1,1.67%
19,CCCCC(=O)Cl,-1.36%

row,Compound,cytotoxicity
1,CCCCN(CCCCO)N=O,-1.02%
2,COc1cccc2c1cc([N+](=O)[O-])c1c(C(=O)O)cc3c(c12)OCO3,-3.63%
3,C[C@]12CC[C@H]3[C@@H](CCC4=CC(=O)CC[C@@]43C)[C@@H]1CC[C@@H]2C(=O)O,0.473% [at 35.3 µM]
4,C#CCN1C(=O)COc2cc(F)c(N3C(=O)C4=C(CCCC4)C3=O)cc21,-0.599%
5,[As]#[In],-4.12%
6,N#CCBr,0.675%
7,CCC(C)n1c(=O)[nH]c(C)c(Br)c1=O (stereo not given),0.629%
8,CCS(=O)(=O)CCSP(=O)(OC)OC,0.973%
9,C=C(C)CN(CC)c1c([N+](=O)[O-])cc(C(F)(F)F)cc1[N+](=O)[O-],1.29%
10,Fc1cc(Br)ccc1CBr,-0.132% [at 35.3 µM]
11,OCCSCSCCO,5.21%
12,CCCCOC(=O)[C@@H](C)Oc1ccc(Oc2ccc(C#N)cc2F)cc1,1.02%
13,CCC#N,-7.48%
14,CCC(=O)c1ccccc1,2.24%
15,CCOC(=O)C1(c2ccccc2)CCN(CCc2ccc(N)cc2)CC1,9.49% [at 35.3 µM]
16,CSc1ccc(C(=O)C(C)(C)N2CCOCC2)cc1,-8.51%
17,N#CCNCC#N,-3.55%
18,CC(=O)CCc1ccc2c(c1)OCO2,-4.88%
